# PubChem BioAssay (Tox21)
# “And” between values parts separate entries of the source, which are not always exact repeats. Identical values can stand only once. Records with an inconclusive call do not appear. A call without a number means that no potency is given here. Some structures have more than one record in an assay (separate samples or runs), and their calls can disagree. The source made the active and inactive calls. Calls come from the whole dose curve; as a rule, active = well fitted inhibition curve with a large enough effect in the repeat runs; inconclusive = weak or mixed curves; inactive = flat fitted curve, though single readings scatter.
# Target: Voltage-gated inwardly rectifying potassium channel KCNH2 (Homo sapiens) (UniProt Q12809)
# Experiment: Human Ether-a-go-go-Related Gene (hERG) channel small molecule antagonists: fluorescence cell-based qHTS assay (AID 1671200); note: nearly all actives have a fitted effect of over 50% in size
# Conditions: hERG-U2OS cells, FluxOR thallium flux fluorescence; series mostly up to 76.8 µM
# Excerpt: National Center for Advancing Translational Sciences [NCATS]
# U.S. Environmental Protection Agency [EPA]
# National Institutes of Environmental Health Sciences [NIEHS]
# National Toxicology Program [NTP]
# U.S. Food and Drug Administration [FDA]
# Mutations in the hERG channel cause Long QT (LQT) syndrome. LQT syndrome is a cardiac disorder which can cause ventricle arrhythmia and sudden death. Additionally, compounds which block the hERG channel can cause acquired LQT syndrome. Several FDA approved drugs have been removed from the market due to their hERG blocking activity. A cell-based hERG channel inhibition assay can be used to screen chemical compounds that inhibit hERG channel. This assay measures hERG channel activity using thallium ions as surrogate ions to measure potassium into the cells.
# Tox21 Assay Protocol Summary:
# hERG-U2OS cells were resuspended in culture medium and dispensed into 1536-well, black wall/clear-bottom plates at 1000cells/well/3uL using a Multidrop Combi dispenser (Thermo Fisher, Waltham, MA). After plates were incubated at 37 C overnight, 3 uL of Loading Buffer provided by FluxOR II Potassium Ion Channel Assay kit (Thermo, Carlsbad, CA) was added to each well. The assay plates were then incubated at room temperature in the dark for 1h. […] After the assay plates were incubated at room temperature for 10 min, 1 uL of Stimulus Buffer provided by FluxOR II Potassium Ion Channel Assay kit was added into each well and fluorescence intensity (480nm excitation/540nm emission) was continuously measured for 2 min at 1 second intervals using a Functional Drug Screening System (FDSS) 7000EX kinetic plate reader (Hamamatsu, Japan).
# Potency is the fitted concentration of half-maximal effect.
# Chain of Voltage-gated inwardly rectifying potassium channel KCNH2 (Homo sapiens) (Q12809 whole entry, looked up): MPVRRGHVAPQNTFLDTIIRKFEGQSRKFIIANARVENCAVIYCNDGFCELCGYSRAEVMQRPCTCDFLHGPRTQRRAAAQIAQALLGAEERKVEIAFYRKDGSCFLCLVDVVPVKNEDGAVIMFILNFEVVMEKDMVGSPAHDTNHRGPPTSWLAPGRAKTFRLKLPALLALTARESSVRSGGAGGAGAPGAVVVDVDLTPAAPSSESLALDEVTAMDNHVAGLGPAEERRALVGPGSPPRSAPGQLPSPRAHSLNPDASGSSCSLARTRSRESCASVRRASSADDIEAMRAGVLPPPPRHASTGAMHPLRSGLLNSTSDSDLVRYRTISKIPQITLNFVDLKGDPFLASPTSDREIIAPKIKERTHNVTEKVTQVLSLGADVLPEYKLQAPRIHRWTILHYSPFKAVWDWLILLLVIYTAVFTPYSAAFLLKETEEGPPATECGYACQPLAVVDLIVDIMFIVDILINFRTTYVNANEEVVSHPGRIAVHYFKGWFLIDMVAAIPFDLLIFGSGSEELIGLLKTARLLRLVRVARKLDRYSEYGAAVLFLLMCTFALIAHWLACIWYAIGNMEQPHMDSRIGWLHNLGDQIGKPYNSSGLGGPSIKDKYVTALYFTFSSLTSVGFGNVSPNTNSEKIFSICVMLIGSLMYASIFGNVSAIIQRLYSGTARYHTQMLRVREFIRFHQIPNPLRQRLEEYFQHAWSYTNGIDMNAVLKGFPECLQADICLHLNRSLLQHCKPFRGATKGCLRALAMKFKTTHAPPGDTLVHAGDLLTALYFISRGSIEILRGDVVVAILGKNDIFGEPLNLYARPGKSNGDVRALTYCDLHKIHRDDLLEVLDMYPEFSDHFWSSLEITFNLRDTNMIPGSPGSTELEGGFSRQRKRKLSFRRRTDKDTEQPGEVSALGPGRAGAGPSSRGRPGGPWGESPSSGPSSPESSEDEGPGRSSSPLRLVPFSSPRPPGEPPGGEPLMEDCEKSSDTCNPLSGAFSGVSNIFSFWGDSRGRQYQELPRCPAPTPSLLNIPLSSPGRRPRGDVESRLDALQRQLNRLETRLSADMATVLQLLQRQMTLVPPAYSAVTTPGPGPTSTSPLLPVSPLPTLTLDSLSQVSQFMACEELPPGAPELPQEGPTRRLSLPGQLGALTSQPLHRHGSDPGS
row,SMILES,Potency
1,CCN[C@@H](C)Cc1cccc(C(F)(F)F)c1,inactive
2,CCNc1nc(NCC)nc(SC)n1,inactive
3,CC[C@@H](CO)NC(=O)[C@@H]1C=C2c3cccc4[nH]cc(c34)C[C@H]2N(C)C1,inactive
4,COc1ccccc1OC,inactive
5,CC(=O)CN(CC(C)=O)N=O,inactive
6,ClC1=C(Cl)C2(Cl)C(CBr)CC1(Cl)C2(Cl)Cl (stereo not given),inactive
7,CCC(=O)OC1(c2ccccc2)CCN(C)CC1,inactive
8,C=C(Cl)CSC(=S)N(CC)CC,53.5 µM (active)
9,CC(C)(O)C(Cl)(Cl)Cl,inactive
10,CC(O)CCl (stereo not given),inactive
11,NC(=O)CS(=O)C(c1ccccc1)c1ccccc1 (stereo not given),inactive
12,O=C(NC(O)C(Cl)(Cl)Cl)NC(O)C(Cl)(Cl)Cl (stereo not given),inactive
13,CCN(CCO)CCn1c(Cc2ccccc2)nc2c1c(=O)n(C)c(=O)n2C,inactive
14,CCOP(=O)(CN(CCO)CCO)OCC,inactive
15,C=CC=O,inactive
16,CCC(C)C(C)(COC(N)=O)COC(N)=O (stereo not given),inactive
17,CCNc1nc(Cl)nc(NC(C)(C)C)n1,inactive
18,CS(=O)(=O)c1ccc(C(=O)C2C(=O)CCCC2=O)c(Cl)c1COCC(F)(F)F,inactive
19,O=CCCl,inactive
20,Oc1ccc2c3c1O[C@H]1[C@@H](O)C=C[C@H]4[C@@H](C2)NCC[C@@]341,inactive

row,SMILES,Potency
1,CCC1(CC)C(=O)C=CNC1=O,inactive
2,C=CC(=O)OCCN(C)C,inactive
3,CCC1(c2ccccc2)C(=O)N(COC)C(=O)N(COC)C1=O,inactive
4,BrCc1ccc(Br)cc1,inactive
5,C1CN2CCC1CC2,inactive
6,CCCCCCCCBr,inactive
7,CC(Cc1ccccc1)NCCn1cnc2c1c(=O)n(C)c(=O)n2C (stereo not given),inactive
8,CCCOc1nn(C(=O)NS(=O)(=O)c2ccccc2C(=O)OC)c(=O)n1C,inactive
9,CCc1ccc(C2CCNCC2)cc1,inactive
10,O=P(O)(O)CN(CP(=O)(O)O)CP(=O)(O)O,inactive
11,C=C1CC[C@@]2(O)[C@H]3Cc4ccc(O)c5c4[C@@]2(CCN3CC2CC2)[C@H]1O5,inactive
12,CCOC1Oc2ccc(OS(C)(=O)=O)cc2C1(C)C (stereo not given),inactive
13,CCCOC(=O)c1cncn1C(C)c1ccccc1 (stereo not given),inactive
14,N#CN=C1SCCN1Cc1ccc(Cl)nc1,inactive
15,CCCC(C)(COC(N)=O)COC(N)=O,inactive
16,CNC(=O)NC(O)C(Cl)(Cl)Cl (stereo not given),inactive
17,CCOC(=O)CCl,inactive
18,C[C@@H](N)[C@@H](O)c1ccccc1,inactive
19,N[C@@H]1C[C@H]1c1ccccc1,inactive
20,O=C1C2CC=CCC2C(=O)N1SC(Cl)(Cl)Cl (stereo not given),inactive and 48.2 µM (active)
